Laboratory results as given in PubChem BioAssay (NCATS).
Records with an inconclusive call do not appear. Where a call stands in place of a potency, no number is given. Active and inactive are the calls of the source. The call rests on the fitted dose curve; in most records, active means well fitted cell-killing curve with a large enough effect; inconclusive means small, poorly fitted or top-dose-only effect, or effect the other way; inactive means no such curve, though single readings can be large or run the other way.

How the values were obtained:
[1] = Viability qHTS for spleen associated tyrosine kinase inhibitor (SYKi) naive MV4-11 cells (AID 1963823); conditions: MV4-11 AML viability, CellTiter-Glo luminescence, 72 h; series mostly up to 45 µM; further: nearly all actives have a fitted effect of over 40% in size
Outline: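 SYKi-naive MV4-11 AML cells, 500 per well, were exposed to library compounds for 72 hr at 37 C, 5% CO2. Viability was then read by CellTiter-Glo luminescence after 10 min at room temperature.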

[2] = Viability qHTS for spleen associated tyrosine kinase inhibitor (SYKi) drug resistant MV4-11 cells (AID 1963824); conditions: SYKi-resistant MV4-11 viability, CellTiter-Glo, 72 h; series mostly up to 45 µM; further: nearly all actives have a fitted effect of over 35% in size
Outline: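 CellTiter-Glo luminescence, read 10 min after reagent addition, reports viability after a 72 hr compound exposure. Cells are an MV4-11 line made resistant to SYK inhibition, seeded at 500 per well onto compound-containing plates.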
Potency means the concentration at half of the fitted maximal effect.

SMILES | Potency [1] | Potency [2]
CC1(C)[C@@H](O)CC[C@]2(C)[C@H]3CC=C4[C@@H]5C[C@](C)(C(=O)O)CC[C@]5(C)CC[C@@]4(C)[C@]3(C)CC[C@@H]12 | inactive | inactive
CC1(C)CC[C@]23CO[C@@]4(CCC5[C@@]6(C)CC[C@H](O[C@@H]7OC[C@H](O[C@@H]8O[C@H](CO)[C@@H](O)[C@H](O)[C@H]8O[C@@H]8OC[C@@H](O)[C@H](O)[C@H]8O)[C@H](O)[C@H]7O[C@@H]7O[C@H](CO)[C@@H](O)[C@H](O)[C@H]7O)[C@@](C)(CO)C6CC[C@@]5(C)[C@]4(C)C[C@H]2O)[C@@H]3C1 (stereo partly drawn) | 2.19 µM (active) | 3.9 µM (active)
CCC(=O)N1CCc2cc(OC)c(O)cc2C1 | inactive | inactive
COC1CC(=O)C23C(=O)NC(Cc4c[nH]c5ccccc45)C2C(C)C2(C)OC2C3/C=C/CC(C)CC1O (stereo not drawn) | 3.99 µM (active) | 4.47 µM (active)
C=C[C@@]12COC(=O)C(=C)[C@@H]1[C@@H](O)[C@H](C(=C)C(=O)OC)[C@@H](O)C2 | inactive | inactive
O=C(O)CCc1cc2ccoc2cc1O[C@@H]1O[C@H](CO)[C@@H](O)[C@H](O)[C@H]1O | inactive | inactive
C=C1C(=O)O[C@@H]2[C@H]3C(C)=CC(=O)C3=C(C)CC[C@@H]12 | 2.06 µM (active) | 0.651 µM (active)
O=C(OC[C@H]1O[C@H](O[C@]2(CO)O[C@H](CO)[C@@H](O)[C@@H]2O)[C@H](O)[C@@H](O)[C@@H]1O)c1ccccc1 | inactive | inactive
CCN1CCN(Cc2ccc(NC(=O)c3ccc(C)c(Oc4ccnc5[nH]ccc45)c3)cc2C(F)(F)F)CC1 | 0.0255 µM (active) | 0.0718 µM (active)
